# PubChem BioAssay
# Calls of active or inactive are those of the source. The rule behind the calls is not given here.
# Target: Pantothenate synthetase (Mycobacterium tuberculosis (strain ATCC 25618 / H37Rv)) (UniProt P9WIL5)
# Assay: Coupled enzyme confirmation of inhibitors against recombinant Mtb PanC (AID 375);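 note: 0% = full reaction with vehicle and 100% = no enzyme background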
# Conditions: coupled enzyme assay; at 10 µM, stronger effect = higher value
# Pantothenate synthetase (Mycobacterium tuberculosis (strain ATCC 25618 / H37Rv)), sequence (P9WIL5 whole entry, looked up): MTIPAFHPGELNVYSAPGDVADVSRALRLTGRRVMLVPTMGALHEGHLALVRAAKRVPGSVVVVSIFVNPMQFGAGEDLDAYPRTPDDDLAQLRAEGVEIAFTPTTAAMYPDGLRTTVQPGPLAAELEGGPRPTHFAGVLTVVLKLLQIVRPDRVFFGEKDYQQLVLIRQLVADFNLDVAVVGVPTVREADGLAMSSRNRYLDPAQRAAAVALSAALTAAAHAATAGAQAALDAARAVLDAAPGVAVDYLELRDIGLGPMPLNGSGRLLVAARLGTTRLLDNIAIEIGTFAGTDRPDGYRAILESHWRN
row,SMILES,inhibition
1,COc1ccc(OC(C)C(=O)N2CCN(c3ccccn3)CC2)cc1 (stereo not given),7% (inactive)
2,Cn1c(=O)c2ccccc2n(Cc2ccccc2F)c1=O,0% (inactive)
3,CCOC(=O)c1ccc(-n2c(C)nc3c(cnn3-c3ccccc3C)c2=O)cc1,0% (inactive)
4,COc1ccc(N2CCN(c3ncnc4c3cnn4-c3ccc(C)cc3C)CC2)cc1,8% (inactive)
5,Cc1ccc(-c2noc(C3CCCN(C(=O)c4ccccc4)C3)n2)o1 (stereo not given),0% (inactive)
6,CCc1nc2sc(C)c(C)c2c(=O)n1CCO,7% (inactive)
7,CN(Cc1ccc(-n2cccn2)cc1)C(=O)c1cnn2c1NC(c1ccco1)CC2C(F)(F)F (stereo not given),0% (inactive)
8,Cn1c(=O)c2c(nc(N3CCCCC3)n2CCSc2nc3ccccc3o2)n(C)c1=O,8% (inactive)
9,CCOC(=O)C1=C(C)Nc2ncnn2C1c1ccccc1F (stereo not given),6% (inactive)
10,CCOc1ccccc1-n1c(SCC(=O)NC(C)CC)nnc1-c1ccoc1C (stereo not given),0% (inactive)
11,Cc1ccc(NC(=O)CCN2CCc3ccccc3C2)cc1,0% (inactive)
12,CCOc1ccccc1N1C(=O)CC(Sc2ncccc2C(=O)O)C1=O (stereo not given),0% (inactive)
13,O=C(CSc1nnc(CNC(=O)c2cccs2)o1)Nc1cccc(C(F)(F)F)c1,0% (inactive)
14,O=C(Nc1ccccc1)N(CCCN1CCOCC1)Cc1cc2cc3c(cc2[nH]c1=O)OCCO3,0% (inactive)
15,CC(O)c1nc2ccccc2n1C1CCCCC1 (stereo not given),0% (inactive)
16,COc1cc(C(=O)N2CCC(c3nc(-c4cccnc4)no3)CC2)cc(OC)c1OC,0% (inactive)
17,CC(=O)C1=C(N2CCCCC2)CCC1=O,0% (inactive)
18,CCOC(=O)c1ccc(S(=O)(=O)NC2CCCCCCC2)n1C,0% (inactive)
19,COc1cc(NC(=O)c2ccco2)c(OC)cc1NC(=O)CCC(=O)Nc1cc(C)cc(C)c1,8% (inactive)
20,COc1cccc(OC)c1C(=O)N1CCN(S(=O)(=O)c2ccc(C)cc2)CC1,1% (inactive)

row,SMILES,inhibition
1,CC(c1ccccc1)n1cnc2ccccc21 (stereo not given),0% (inactive)
2,Cn1c(=O)c(NC(=O)c2ccccc2)c2n(c1=S)CCCCC2,0% (inactive)
3,COc1ccc2c(c1)CCc1cc(C(=O)N3CCN(c4ccc(N5CCOCC5)nn4)CC3)sc1-2,2% (inactive)
4,O=C(Nc1nnc(C2CCCCC2)s1)c1cccs1,8% (inactive)
5,COc1cc(Br)cc(CN2CCN(C/C=C/c3ccccc3)CC2)c1O,0% (inactive)
6,COCc1nnc(NS(=O)(=O)c2ccc(Br)cc2)s1,2% (inactive)
7,Brc1ccc(-c2cn3cccnc3n2)cc1,0% (inactive)
8,Fc1ccccc1-c1nc(-c2ccccc2)no1,5% (inactive)
9,CCCC1Cc2c(sc3ncnc(N)c23)CO1 (stereo not given),0% (inactive)
10,Cn1nnnc1SCC(=O)Nc1ccccc1C(=O)NCc1ccccc1,0% (inactive)
11,c1ccc2c(c1)[nH]c1c(N3CCC4(CC3)OCCO4)ncnc12,0% (inactive)
12,Cn1c(=O)c2c(ncn2CC(O)CNc2ccc(Cl)cc2)n(C)c1=O (stereo not given),0% (inactive)
13,Cn1c(SCC(=O)N2CCN(c3cccc(Cl)c3)CC2)nnc1-c1ccncc1,0% (inactive)
14,CCOc1ccc(N(CC(=O)Nc2cccc(OC)c2)S(=O)(=O)c2c(C)noc2C)cc1,11% (inactive)
15,CCCCc1nc2n[nH]c(N)c2c2c1CCCC2,0% (inactive)
16,CCOC(=O)C1CCCN(c2nc3ccccc3nc2C(C#N)C(=O)NCc2ccccc2)C1 (stereo not given),0% (inactive)
17,COc1ccccc1CN1C(=O)CCC1(C)C(=O)NC1CCCCCC1 (stereo not given),8% (inactive)
18,C[C@H](CCC(=O)O)[C@H]1CC[C@H]2[C@@H]3C(=O)C[C@@H]4CC(=O)CC[C@]4(C)[C@H]3CC(=O)[C@]12C,2% (inactive)
19,O=C(COC(=O)c1ccco1)NCc1cccs1,0% (inactive)
20,CCOc1ccc2cc(C#N)c(SCC(=O)N3CCOCC3)nc2c1,0% (inactive)
